Results: PubChem BioAssay
The source made the active and inactive calls.

Key:
Albumin (Bos taurus) = Albumin (Bos taurus) (UniProt P02769); test: compounds binding labelled BSA control protein – biochemical, small-molecule microarray, Alexa647 label, 635/667 nm fluorescence, artefact control for SMM control protein annotation, profiling panel (AID 1118); details: BSA-A647 binding, fluorescence 635 nm, higher = more signal;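 further: score merges 667 nm emission intensity and signal-to-noise per printed compound spot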
[1] = probe aXIP binding to arrayed compounds – biochemical, NeuroSMM set, 635/667 nm fluorescence, primary screen (AID 1119); details: small-molecule microarray, higher = more signal, called active from +8 up or from −8 down;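 further: probe is the protein aXip251-270 applied at 1 µg/mL to compound-printed slides; binding of probe to printed compounds measured as 667 nm fluorescence plus signal to noise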
[2] = probe aNOTCH3 binding on compound microarray – biochemical, small-molecule microarray, 635/667 nm fluorescence, primary screen (AID 1120); details: higher = more signal;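 further: probe is a biotin-tagged antibody raised against NOTCH3 rather than NOTCH3 protein; score merges spot fluorescence near 667 nm with spot signal to noise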
[3] = probe aNOTCH2 binding on compound microarray – biochemical, small-molecule microarray, 635/667 nm fluorescence, primary screen (AID 1121); details: higher = more signal;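 further: score merges feature fluorescence read at 667 nm with its signal to noise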
[4] = molecular target: Carbonic anhydrase 2 (Homo sapiens) (UniProt P00918); test: compounds binding carbonic anhydrase 2 – biochemical, small-molecule microarray, Alexa647-labelled CAII, profiling panel (AID 1122); details: CAII-A647 binding fluorescence, higher = more signal
[5] = COS7 lysate on small-molecule microarray, probe aHis, 635 nm (AID 1123); details: COS7 cell lysate, fluorescence, higher = more signal;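 further: z-score combines 667nm fluorescence intensity with signal-to-noise per printed compound spot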
[6] = probe aLAP1 signal on lysate-treated microarray – cell lysate, small-molecule microarray, COS7 lysate, primary screen (AID 1124); details: probe aLAP1, fluorescence, higher = more signal;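 further: lysate comes from COS7 cells expressing LAP1 and is applied at 0.3 µg/mL; score merges spot fluorescence near 667 nm with signal-to-noise over triplicate slides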
Sam68 (KHDRBS1) = test: compounds binding KHDRBS1 protein – biochemical, small-molecule microarray, 635 nm fluorescence, primary screen (AID 1125); details: higher = more signal;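 further: score merges 667 nm channel intensity with signal to noise over triplicate slides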
[7] = test system: Chordin-like protein 2 (CHRDL2); test: compounds binding chordin-like 2 – biochemical, small-molecule microarray, 635 nm fluorescence, primary screen (AID 1126); details: fluorescence 635 nm, higher = more signal;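 further: printed compound slides probed with Chrdl2 protein at 4 µg/mL for 1 h at 4 C; score merges 667 nm emission intensity with signal to noise over three replicate slides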
[8] = molecular target: Concanavalin-A (Canavalia ensiformis) (UniProt P02866); test: compounds binding concanavalin A lectin – biochemical, small-molecule microarray, Alexa647 label, 635 nm, artefact control for SMM control protein annotation, primary screen (AID 1127); details: ConA-A647 binding fluorescence, higher = more signal;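 further: z combines 667 nm emission intensity with signal-to-noise across three replicate slides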
[9] = compounds binding Alexa647 anti-His antibody – biochemical, small-molecule microarray, 635 nm fluorescence, artefact control for SMM control protein annotation, primary screen (AID 1128); details: higher = more signal;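 further: score merges feature fluorescence with signal-to-noise for each printed compound spot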
[10] = test system: Human papillomavirus type 1a E7 protein (residues 1-88); test: HPV1a E7 small-molecule binders, primary screen, biochemical, small-molecule microarray, residues 1-88, 635 nm (AID 1129); details: small-molecule microarray binding, fluorescence 635 nm; higher = more signal
[11] = molecular target: Focal adhesion kinase 1 (Homo sapiens) (UniProt Q05397); test: PTK2 protein binding on printed compound slides – biochemical, small-molecule microarray, 635/667 nm fluorescence, BSA, DTT, primary screen (AID 1130); details: 635 nm fluorescence, higher = more signal;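 further: composite of spot emission at 667 nm and signal to noise over triplicate slides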
[12] = test system: Fibrinogen (Alexa647-labelled); test: Alexa647-fibrinogen binding to printed small molecules – biochemical, small-molecule microarray, 635/667 nm fluorescence, artefact control for SMM control-protein annotation, profiling panel (AID 1131); details: fibrinogen-A647 binding fluorescence, higher = more signal;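 further: z-score merges 667 nm fluorescence with per-spot signal-to-noise over triplicate slides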
[13] = molecular target: Follistatin (Homo sapiens) (UniProt P19883); test: FST protein binding to printed compounds – biochemical, small-molecule microarray, 635/667 nm fluorescence, primary screen (AID 1132); details: 635 nm fluorescence, higher = more signal
[14] = molecular target: Fibroblast growth factor 2 (Homo sapiens) (UniProt P09038); test: basic fibroblast growth factor binding to printed compounds – biochemical, small-molecule microarray, 635/667 nm fluorescence, primary screen (AID 1133); details: FGF2, fluorescence 635/667, higher = more signal
[15] = JC-1 mitochondrial potential readout, lung cancer cells – cell-based, A549, JC-1 fluorescence, basal, 24 h, 100 nL, profiling panel (AID 1138); details: higher = more signal;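 further: A549 lung adenocarcinoma cells under basal conditions with no added stimulus; test concentration not given here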
Lefty1 = Lefty1 protein binding to printed compounds – biochemical, small-molecule microarray, 635/667 nm fluorescence, primary screen (AID 1139); details: fluorescence 635/667, higher = more signal
[16] = test system: wheat germ agglutinin (Triticum aestivum), Alexa647-labelled; test: Alexa647-WGA lectin binding to printed small molecules – biochemical, small-molecule microarray, 635/667 nm fluorescence, artefact control for SMM control-protein annotation, profiling panel (AID 1140); details: WGA-A647 binding, 635 nm fluorescence, higher = more signal;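 further: score merges 667 nm feature emission with signal to noise over triplicate slides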
[17] = molecular target: Luciferin 4-monooxygenase (Photinus pyralis) (UniProt P08659); test: inhibition of purified Photinus pyralis luciferase – biochemical, luminescence, purified enzyme, 2006 set, primary screen (AID 1141); details: purified firefly luciferase, SteadyGlo luminescence, 30 min; higher = more signal, called active from +8 up or from −8 down;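 further: cell-free assay with purified firefly luciferase at 100 ng per well in PBS; test concentration not given here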
Luciferin 4-monooxygenase (Photinus pyralis), sequence (P08659 whole entry, looked up): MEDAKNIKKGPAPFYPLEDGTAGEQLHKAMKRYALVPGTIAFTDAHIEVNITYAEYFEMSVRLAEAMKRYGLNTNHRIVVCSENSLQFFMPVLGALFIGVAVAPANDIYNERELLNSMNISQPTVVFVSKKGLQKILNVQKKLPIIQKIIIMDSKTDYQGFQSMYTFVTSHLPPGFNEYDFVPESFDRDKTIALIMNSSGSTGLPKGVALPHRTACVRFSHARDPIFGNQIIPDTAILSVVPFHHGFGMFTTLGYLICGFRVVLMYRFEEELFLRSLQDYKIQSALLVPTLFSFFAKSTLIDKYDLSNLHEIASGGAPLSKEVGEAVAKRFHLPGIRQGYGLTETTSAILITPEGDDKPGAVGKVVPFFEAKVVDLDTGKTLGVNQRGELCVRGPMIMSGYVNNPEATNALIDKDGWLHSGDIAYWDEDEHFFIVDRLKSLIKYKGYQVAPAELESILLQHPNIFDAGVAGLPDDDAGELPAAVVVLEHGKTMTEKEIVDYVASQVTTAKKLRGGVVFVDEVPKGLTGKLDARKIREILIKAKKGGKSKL

Albumin (Bos taurus), sequence (P02769 whole entry, looked up): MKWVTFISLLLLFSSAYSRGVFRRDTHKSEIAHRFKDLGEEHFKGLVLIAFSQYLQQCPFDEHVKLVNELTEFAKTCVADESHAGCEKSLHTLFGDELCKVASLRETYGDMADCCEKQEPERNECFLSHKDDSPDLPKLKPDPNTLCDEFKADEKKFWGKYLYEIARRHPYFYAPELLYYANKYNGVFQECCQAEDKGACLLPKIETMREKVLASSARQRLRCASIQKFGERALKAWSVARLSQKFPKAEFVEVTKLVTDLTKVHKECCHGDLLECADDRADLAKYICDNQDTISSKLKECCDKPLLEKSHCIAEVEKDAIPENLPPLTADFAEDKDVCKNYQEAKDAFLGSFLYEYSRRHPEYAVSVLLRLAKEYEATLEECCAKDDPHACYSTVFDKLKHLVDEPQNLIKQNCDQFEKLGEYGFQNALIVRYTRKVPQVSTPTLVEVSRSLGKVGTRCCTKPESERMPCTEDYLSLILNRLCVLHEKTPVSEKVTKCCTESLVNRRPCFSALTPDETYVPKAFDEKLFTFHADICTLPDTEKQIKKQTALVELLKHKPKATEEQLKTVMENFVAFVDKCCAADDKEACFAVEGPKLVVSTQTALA
Fibroblast growth factor 2 (Homo sapiens), sequence (P09038 whole entry, looked up): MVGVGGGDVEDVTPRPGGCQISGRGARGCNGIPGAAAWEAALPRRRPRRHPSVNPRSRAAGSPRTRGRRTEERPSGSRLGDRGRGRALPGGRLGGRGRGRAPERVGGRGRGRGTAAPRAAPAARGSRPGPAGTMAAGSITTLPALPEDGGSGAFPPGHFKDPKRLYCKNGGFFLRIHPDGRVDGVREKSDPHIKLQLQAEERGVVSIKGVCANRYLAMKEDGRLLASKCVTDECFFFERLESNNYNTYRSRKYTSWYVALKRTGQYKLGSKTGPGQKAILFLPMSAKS
Follistatin (Homo sapiens), sequence (P19883 whole entry, looked up): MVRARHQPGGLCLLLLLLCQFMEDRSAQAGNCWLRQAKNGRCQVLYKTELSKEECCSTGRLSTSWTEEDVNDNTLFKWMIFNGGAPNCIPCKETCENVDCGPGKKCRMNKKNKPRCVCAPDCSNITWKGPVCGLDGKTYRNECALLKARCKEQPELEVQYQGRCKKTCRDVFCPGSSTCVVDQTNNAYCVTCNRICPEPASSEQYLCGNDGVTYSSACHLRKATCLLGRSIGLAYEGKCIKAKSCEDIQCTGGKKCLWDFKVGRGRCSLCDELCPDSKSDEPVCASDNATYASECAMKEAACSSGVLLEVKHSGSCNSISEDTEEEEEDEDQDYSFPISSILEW
Concanavalin-A (Canavalia ensiformis), sequence (P02866 whole entry, looked up): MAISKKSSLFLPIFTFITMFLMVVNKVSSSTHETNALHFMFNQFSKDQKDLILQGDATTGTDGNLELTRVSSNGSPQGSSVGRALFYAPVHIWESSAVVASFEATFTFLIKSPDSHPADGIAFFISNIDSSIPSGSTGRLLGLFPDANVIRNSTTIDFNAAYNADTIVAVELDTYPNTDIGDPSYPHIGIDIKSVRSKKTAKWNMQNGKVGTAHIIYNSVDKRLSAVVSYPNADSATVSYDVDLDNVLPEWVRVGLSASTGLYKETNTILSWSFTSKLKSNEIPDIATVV
Focal adhesion kinase 1 (Homo sapiens), sequence (Q05397 whole entry, looked up): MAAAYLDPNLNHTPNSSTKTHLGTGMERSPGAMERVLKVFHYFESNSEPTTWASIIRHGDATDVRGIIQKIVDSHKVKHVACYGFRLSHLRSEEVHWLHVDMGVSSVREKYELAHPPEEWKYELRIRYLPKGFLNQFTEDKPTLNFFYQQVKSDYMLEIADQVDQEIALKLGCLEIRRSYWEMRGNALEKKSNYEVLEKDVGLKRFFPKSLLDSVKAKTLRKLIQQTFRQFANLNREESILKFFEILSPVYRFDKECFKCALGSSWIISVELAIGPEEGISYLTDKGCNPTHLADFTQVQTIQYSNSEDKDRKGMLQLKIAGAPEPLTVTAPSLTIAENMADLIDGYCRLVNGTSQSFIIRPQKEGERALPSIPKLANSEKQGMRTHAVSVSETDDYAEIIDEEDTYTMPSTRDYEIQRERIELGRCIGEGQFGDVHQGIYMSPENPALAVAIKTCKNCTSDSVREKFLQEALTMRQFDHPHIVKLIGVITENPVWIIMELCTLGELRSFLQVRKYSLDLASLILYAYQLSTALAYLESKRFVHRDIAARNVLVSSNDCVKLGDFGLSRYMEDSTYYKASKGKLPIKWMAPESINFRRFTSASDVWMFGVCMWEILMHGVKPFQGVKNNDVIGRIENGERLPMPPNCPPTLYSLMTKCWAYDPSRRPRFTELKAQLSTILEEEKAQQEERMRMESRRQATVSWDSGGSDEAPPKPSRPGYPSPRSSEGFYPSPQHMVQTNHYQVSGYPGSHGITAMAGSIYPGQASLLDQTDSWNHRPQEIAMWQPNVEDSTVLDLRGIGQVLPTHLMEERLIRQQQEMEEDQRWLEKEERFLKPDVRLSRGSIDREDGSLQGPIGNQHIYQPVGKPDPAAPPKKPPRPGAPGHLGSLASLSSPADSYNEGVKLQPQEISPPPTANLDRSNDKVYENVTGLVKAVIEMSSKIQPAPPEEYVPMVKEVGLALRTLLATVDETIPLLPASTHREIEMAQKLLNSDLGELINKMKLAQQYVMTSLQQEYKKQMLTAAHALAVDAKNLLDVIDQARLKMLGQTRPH

| SMILES | composite z-score (Albumin (Bos taurus)) | composite Z-score [1] | composite z-score [2] | composite z-score [3] | composite z-score [4] | composite z-score [5] | composite z-score [6] | composite z-score (Sam68 (KHDRBS1)) | composite z-score [7] | composite z-score [8] | composite z-score [9] | composite z-score [10] | composite z-score [11] | composite z-score [12] | composite z-score [13] | composite z-score [14] | z-score [15] | composite z-score (Lefty1) | composite z-score [16] | z-score [17] |
| --- | --- | --- | --- | --- | --- | --- | --- | --- | --- | --- | --- | --- | --- | --- | --- | --- | --- | --- | --- | --- |
| COCCOC(=O)N1C(=O)[C@@]2(c3cc(C#CCNC(N)=O)ccc31)[C@H](C(=O)NC[C@H](O)c1ccccc1)[C@H]1C(=O)O[C@H](c3ccccc3)[C@H](c3ccccc3)N1[C@@H]2c1ccc(OCCO)cc1 | 0.472 | -0.102 (inactive) | 0.0018 | -0.2 | 0.355 | 0.245 | 0.666 | 1.26 | 0.285 | 1.02 | 0.991 | 1.16 | 0.707 | 0.884 | 1.18 | 0.581 | -0.71 | 0.753 | 0.851 | -0.496 (inactive) |
| Cc1ccc(S[C@]2(C(=O)NCC(F)(F)F)CC(=O)N(C3CCCCC3)[C@@H]2c2ccc(CO)cc2)cc1 | 0.344 | 0.399 (inactive) | -0.161 | -0.11 | 0.702 | 2 | 0.298 | 0.626 | -0.339 | -0.123 | 1.12 | 0.408 | -0.35 | -0.0988 | -0.16 | -0.257 | 2.02 | -0.583 | 0.235 | -0.0377 (inactive) |
| O=c1cccc(-c2ccccc2C(F)(F)F)o1 | 0.747 | 0.3 (inactive) | 0.583 | 0.581 | 0.354 | 0.491 | -0.148 | -0.519 | -0.223 | -0.407 | -0.602 | 0.389 | -0.0583 | -2.29 | -0.547 | -0.661 | -0.074 | -0.599 | -0.861 | 1.24 (inactive) |
| CN(C)CCCNC(=O)[C@@H]1c2ccccc2C(=O)N(C2Cc3ccccc3C2)[C@H]1c1ccc(CO)cc1 | 0.274 | 0.0516 (inactive) | -0.45 | 0.197 | 0.505 | 0.132 | 0.682 | 1.3 | -0.0701 | 0.491 | 0.0265 | 1.11 | 0.726 | 0.784 | 0.27 | -0.139 | 2.07 | -0.199 | 0.164 | -0.825 (inactive) |
| C=C(CC1([C@@H](NP(=O)(c2ccccc2)c2ccccc2)[C@H]2C[C@@H]2CCN(C(=O)OCC)S(=O)(=O)c2ccc(C)cc2)CC1)c1ccccc1 | 0.963 | 0.39 (inactive) | 0.6 | 0.354 | 0.355 | 2.65 | 0.319 | 0.981 | -0.845 | 0.74 | 1.74 | 1.22 | 1.15 | 0.781 | 0.712 | -0.804 | 0.782 | -0.162 | 0.593 | 2.49 (inactive) |
| CCCCN1CC=CC23O[C@@H]4/C=C\CCC(C)OC(=O)C4[C@H]2C(=O)N(C(C)CO)[C@@H]3C1=O (stereo not given in full) | -1.58 | 0.319 (inactive) | -0.0498 | -0.0907 | 0.822 | -0.986 | 0.103 | -0.879 | -0.0668 | -0.59 | -0.0307 | -1.41 | 0.578 | -0.526 | -0.16 | -0.379 | 0.256 | -0.034 | -0.128 | -0.762 (inactive) |
| C=CC[C@@]12N=C(c3ccc(OCCCO)cc3)O[C@@H]1c1ccccc1N(Cc1ccccc1)C2=O | 0.0349 | 0.407 (inactive) | 0.405 | 0.14 | 0.463 | 3.15 | 0.532 | 1.3 | 1.43 | 1.02 | 2.52 | 1.17 | 0.986 | 0.8 | 1.55 | 1.44 | -0.379 | 1.55 | 1.04 | -2.6 (inactive) |
| CC(C)(C)OC(=O)CC[C@]1(C(N)=O)N=C(c2ccc(OCCCO)cc2)O[C@H]1c1ccccc1CN=[N+]=[N-] | 0.712 | 0.523 (inactive) | 0.761 | 0.234 | 0.981 | 3.63 | 0.666 | 1.33 | -0.894 | 0.831 | 3.93 | 1.15 | 0.291 | 0.878 | 0.421 | 1.44 | 0.187 | -0.512 | 0.668 | -4.65 (inactive) |
| CC(C)C[C@H]1NC(=O)[C@@]23C(=O)N[C@@H](Cc4ccccc4)C2[C@H](C)[C@@]2(C)O[C@H]2C3/C=C/C/C=C\CNC(=O)[C@@H]2CCCN2C1=O (stereo not given in full) | 0.773 | 0.119 (inactive) | 0.0694 | -0.176 | 0.725 | 1.23 | 0.145 | 0.975 | 0.293 | 0.276 | -0.17 | -0.0447 | -0.171 | 0.789 | 0.614 | 0.829 | -0.0387 | 0.661 | 0.032 | -0.575 (inactive) |
| [N-]=[N+]=Nc1ccccc1[C@@H]1OC(c2ccc(OCCCO)cc2)=N[C@]1(Cc1ccccc1)C(N)=O | 0.503 | -0.0189 (inactive) | 0.0694 | -0.0149 | 0.724 | 1.07 | -0.247 | 0.495 | -0.178 | 0.0171 | 1.91 | 0.445 | 0.474 | 0.899 | 0.207 | -0.425 | 1.86 | -0.188 | 0.619 | -8.14 (active) |
| CN(C)C(=O)[C@@]1(CCS(=O)(=O)c2ccccc2)N=C(c2ccc(OCCCO)cc2)O[C@H]1c1ccccc1N=[N+]=[N-] | 0.856 | -0.288 (inactive) | 0.488 | -0.112 | 0.669 | 2.13 | 0.521 | 1.29 | -0.0717 | 0.972 | 0.838 | 1.25 | 0.601 | 1 | 1.1 | 0.58 | 0.371 | 0.267 | 0.371 | -11 (active) |
